Screening results as filed in PubChem.
Hits are enriched below; roughly 9.8% of the tested compounds scored in any of these assays.
CBFb-RUNX1 inh: qHTS Assay for Compounds Blocking the Interaction Between CBF-beta and RUNX1 for the Treatment of Acute Myeloid Leukemia | AID 1477, 2009 | Runt-related transcription factor 1 (Homo sapiens) + Core-binding factor subunit beta … | AlphaScreen CBFb-His/RUNX1-biotin binding, biochemical | 230,000 tested, under 10 active | Potency, µM (top dose mostly 59.8 µM), usual class: inhibitors
Target sequence (Q01196 whole entry, looked up): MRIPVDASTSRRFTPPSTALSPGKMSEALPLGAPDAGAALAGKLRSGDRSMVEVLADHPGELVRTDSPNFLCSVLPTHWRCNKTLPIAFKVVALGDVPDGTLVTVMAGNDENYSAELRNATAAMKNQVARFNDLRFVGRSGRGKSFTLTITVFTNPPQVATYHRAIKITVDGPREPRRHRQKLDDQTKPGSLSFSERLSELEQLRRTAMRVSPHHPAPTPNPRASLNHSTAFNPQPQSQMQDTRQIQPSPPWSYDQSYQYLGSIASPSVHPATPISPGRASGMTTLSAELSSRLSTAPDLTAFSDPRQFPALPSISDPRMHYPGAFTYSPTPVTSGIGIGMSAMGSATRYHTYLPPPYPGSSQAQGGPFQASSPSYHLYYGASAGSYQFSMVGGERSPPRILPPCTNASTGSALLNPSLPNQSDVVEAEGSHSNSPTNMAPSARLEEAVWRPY
Target sequence (Q13951 whole entry, looked up): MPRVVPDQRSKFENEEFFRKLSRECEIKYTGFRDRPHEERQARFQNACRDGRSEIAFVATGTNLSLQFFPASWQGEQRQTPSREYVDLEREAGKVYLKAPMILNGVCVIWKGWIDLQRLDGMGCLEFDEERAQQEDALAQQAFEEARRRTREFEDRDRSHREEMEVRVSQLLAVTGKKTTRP
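AlphaScreen binding: CBFb-His and RUNX1-biotin (30 nM each) preincubated 20 min, compound added for 15 min, then nickel and streptavidin beads for 90 min, all at room temperature. Disruption of the interaction by any mechanism counts as activity.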
KDM4E inh: qHTS Assay for Inhibitors of Human Jumonji Domain Containing 2E (JMJD2E); Lysine-specific demethylase 4E (Homo sapiens), B2RXH2; JMJD2E catalytic domain, FDH-coupled NADH fluorescence (FDH is formaldehyde dehydrogenase); Potency, µM (top dose mostly 57.1 µM), hits mostly inhibitors; actives 1.6% (n = 230,000); active = well fitted inhibition curve with a large enough effect, not every such curve was filed as active; inconclusive = small, poorly fitted or top-dose-only effect, or another doubt; inactive = no such curve, though single readings can be large or run the other way; note: nearly all actives have a fitted effect of over 50% in size
HPGD block: qHTS Assay for Inhibitors of HPGD (15-Hydroxyprostaglandin Dehydrogenase); 15-hydroxyprostaglandin dehydrogenase [NAD(+)] (Homo sapiens), P15428; purified HPGD, NADH fluorescence kinetic, PGE2 substrate; Potency, µM, hits mostly inhibitors; actives 4.3% (n = 150,000); active = well fitted inhibition curve with a large enough effect, not every such curve was filed as active; inconclusive = small, poorly fitted or top-dose-only effect, or another doubt; inactive = no such curve, though single readings can be large or run the other way
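NADH formation kinetics: reaction with 30 uM PGE2 and 1 mM NAD+ (final), 20 nM enzyme, Tris-HCl pH 8 with Tween 20, after 15 min compound preincubation at room temperature. Fluorescence change, last versus first of five reads.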
ALDH1A1 block: qHTS Assay for Inhibitors of Aldehyde Dehydrogenase 1 (ALDH1A1); Aldehyde dehydrogenase 1A1 (Homo sapiens), P00352; Purified ALDH1A1, NADH fluorescence, propionaldehyde substrate; Potency, µM (top dose mostly 75.3 µM), actives largely listed as inhibitors; actives 7.3% (n = 220,000); active = well fitted inhibition curve with a large enough effect, not every such curve was filed as active; inconclusive = small, poorly fitted or top-dose-only effect, or another doubt; inactive = no such curve, though single readings can be large or run the other way
HTT aggregate: qHTS Multiplex Assay to Identify Dual Action Probes in a Cell Model of Huntington: Aggregate Formation (GFP) | AID 1688, 2009 | Potency, µM (highest dose often 46.1 µM), usual class: inhibitors | actives 1.1% (n = 220,000) | PC12 HttQ103-GFP aggregates, Acumen cytometry, 40 h; note: nearly all actives have a fitted effect of over 60% in size
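Compounds (qHTS titration) were added to PC12 cells expressing an ecdysone-driven HTT exon 1 Q103–GFP fusion after induction with 100 nM tebufenozide. Aggregate formation was measured as GFP objects in cell lysates.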
HTT ATP protect: qHTS Multiplex Assay to Identify Dual Action Probes in a Cell Model of Huntington: Cytoprotection (ATP); PC12 HTT-Q103 induced, cytoprotection, ATP luminescence, 40 h; Potency, µM (doses to about 56.4 µM), hits mostly activators; actives 0.14% (n = 230,000); AID 1471, 2008; note: nearly all actives have a fitted effect of over 45% in size
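Stable PC12 Q103-GFP cells in serum-supplemented, phenol red-free DMEM; induction by tebufenozide at 100 nM final; compound dose series; cell viability quantified luminescently from ATP.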
Each line names hits and unclear results; the compound was inactive in the other large screens. Unless noted, calls come from the whole dose curve; as a rule, active = well fitted curve in the direction sought with a large enough effect; inconclusive = small, poorly fitted or top-dose-only effect, or another doubt; inactive = no such curve, though single readings can be large; an effect the other way counts as inactive or inconclusive.

NC(=S)Nc1cc2ccccc2c2ccccc12	KDM4E inh inconclusive, ALDH1A1 block 0.4µM
C#CCCCO/N=C1/C[C@@H](O)[C@@H](O)[C@@H]2[C@@H]3C(=O)N([C@@H](C)c4ccccc4)C(=O)[C@H]3CC[C@@H]12	HTT ATP protect inconclusive (no result: KDM4E inh, HPGD block, HTT aggregate)
O=C(CSc1ncnc2c1oc1ccccc12)N1CCc2ccccc2C1	HPGD block 3.98µM
COC(=O)CN1C(=O)C(O)(CC(=O)c2ccccc2)c2ccccc21 (stereo unspecified)	ALDH1A1 block 4.5µM
COc1ccc(N2CCN(C(c3cc4cc(C)ccc4[nH]c3=O)c3nnnn3Cc3ccccc3)CC2)cc1 (stereo unspecified)	KDM4E inh inconclusive, ALDH1A1 block 14.1µM
Cc1cc(C=C2C(=O)c3ccccc3C2=O)c(C)n1C	ALDH1A1 block inconclusive
Cc1[nH][nH]c(=O)c1C(c1ccc(-c2ccc(Cl)cc2Cl)o1)c1c(C)[nH][nH]c1=O	HPGD block inconclusive, ALDH1A1 block inconclusive
Cc1ccc(-n2c(C)cc(/C=N/NC(=O)c3ccncc3)c2C)cc1	ALDH1A1 block inconclusive
CCOC(=O)c1c(-c2ccc(OC)cc2)csc1NC(=O)C1CCCO1 (stereo unspecified)	KDM4E inh inconclusive, ALDH1A1 block 8.91µM (no result: HPGD block)
O=[N+]([O-])c1ccc(C2=NCCO2)cc1	none (no result: HPGD block, ALDH1A1 block)
C=CCn1ccc(=NC=C(C#N)C#N)c2ccccc21	none (no result: HPGD block, ALDH1A1 block)
CCc1c(C)sc(NC(=O)c2ccco2)c1C(=O)N1CCCCC1	ALDH1A1 block 25µM
Cc1nn(C)c(Oc2ccccc2)c1CCNC(=O)CCl	ALDH1A1 block 22µM (no result: HPGD block)
O=C(CSc1nnnn1C1CCCC1)N1CCN(C(=O)c2ccco2)CC1	ALDH1A1 block 14µM
Cc1cccc(-n2c(C)cc(C=C3C(=O)c4ccccc4C3=O)c2C)c1	CBFb-RUNX1 inh inconclusive, ALDH1A1 block 1.6µM
O=C(O)c1cc(-n2nnnc2SCc2ccccc2F)ccc1Cl	ALDH1A1 block 10µM (no result: HPGD block)
Oc1c(C=NCc2ccc(F)cc2)[nH]c2ccc(Br)c(Cl)c12	HPGD block inconclusive, ALDH1A1 block 4.5µM
CC(Nc1cccc(F)c1)C(=O)Nc1ccc(S(N)(=O)=O)cc1 (stereo unspecified)	none (no result: HPGD block)
CC(C)(C)C(=O)Cn1ncc(Cl)c(Cl)c1=O	ALDH1A1 block inconclusive, HTT aggregate inconclusive (no result: HPGD block)
CCOC(=O)c1cc[n+](CC(=O)c2ccc(F)cc2)cc1	KDM4E inh 32µM, ALDH1A1 block inconclusive
CS(=O)(=O)N(CC(=O)N1CCN(c2ccccc2F)CC1)C1CCCCC1	ALDH1A1 block 7.9µM
COc1ccc(/C(C)=N/N=C(N)N)c(OC)c1	none (no result: HPGD block, ALDH1A1 block)
Cc1ccccc1NC(=S)N1CCN(Cc2ccc3c(c2)OCO3)CC1	none
O=C(C1CCN(S(=O)(=O)N2CCC3(CC2)OCCO3)CC1)N1CCOCC1	none
CC(C)(C)NC(=O)COC(=O)c1cncc(Br)c1	none
CN(C)N1C(=O)CC(N2CCCCC2)C1=O (stereo unspecified)	none (no result: HPGD block)
S=C(c1ccc(-c2ccccc2Cl)o1)N1CCOCC1	HPGD block 8.9µM, ALDH1A1 block 7.9µM
CN(C)c1ncnc2c1NC1=C(S2)C(=NCCCC(=O)O)CC(C)(C)C1	KDM4E inh inconclusive, ALDH1A1 block inconclusive
